8 compounds from PubChem BioAssay (NCI) can be followed below.

Among the test systems are SR leukemia; RPMI-8226 leukemia; OVCAR-8 ovarian; OVCAR-5 ovarian; OVCAR-4 ovarian; SK-OV-3 ovarian; IGROV1 ovarian; OVCAR-3 ovarian; HS 578T breast; NCI/ADR-RES ovarian; T-47D breast; BT-549 breast; SW-620 colon; MCF7 breast; HCT-116 colon; HCC-2998 colon; KM12 colon; MDA-MB-435 melanoma.
Common to all, as to experiment: NCI-60 one-dose screen, 48 h (100 = growth as untreated, 0 = no growth, -100 = all killed)
Holding throughout (conditions): 10 µM unless noted

Several values for one entry are separate records, joined by “and”; a condition that tells them apart may be missing. Identical values can stand only once. Compounds without any hit were thinned out: in the full panel of roughly 83,000, 20% have a hit.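 Interpretation: 100, growth as untreated; towards 0, rising growth inhibition; 0, no net growth; 0 to -100, cell death. Compounds scoring below 10 were considered active.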 A number with no mark means an inactive call. Activity calls are given as the source filed them.

Regarding `C=C(CNCCO)[C@@H]1CC[C@]2(CO)CC[C@]3(C)[C@H](CC[C@@H]4[C@@]5(C)CCC(NCCc6ccc(O)cc6)C(C)(C)[C@@H]5CC[C@]43C)[C@@H]12` (some centres undefined), the growth in the experiment on SR leukemia was -50.6% (active); with RPMI-8226 leukemia, -51.3% (active); with OVCAR-8 ovarian, -76.8% (active); in the experiment with OVCAR-5 ovarian, 0.392% (active); in the experiment with OVCAR-4 ovarian it was -27.1% (active); in the experiment on SK-OV-3 ovarian, -73.2% (active). The growth is -61.5% (active) with IGROV1 ovarian; -64.3% (active) with OVCAR-3 ovarian; -55.9% (active) in the experiment on HS 578T breast; 33.4% in the experiment with NCI/ADR-RES ovarian; -66.1% (active) in the experiment with T-47D breast; -79.2% (active) in the experiment with BT-549 breast. The growth in the experiment with SW-620 colon is -75.1% (active); with MCF7 breast, -73.4% (active); in the experiment on HCT-116 colon, -94.4% (active); with HCC-2998 colon, -94.8% (active); in the experiment with KM12 colon it was -81.2% (active).

`COc1cc(-c2[nH]ncc2Nc2ccc(Cl)cc2)cc(OC)c1OC`: the growth in the experiment on SR leukemia was 67.7%; in the experiment with RPMI-8226 leukemia it was 21.1%; in the experiment with OVCAR-8 ovarian, 67.5%; in the experiment on OVCAR-5 ovarian, 75.7%; in the experiment with OVCAR-4 ovarian, 71.6%; in the experiment on SK-OV-3 ovarian, 64.3%. For the same compound, the growth in the experiment with IGROV1 ovarian is 69.8%; with OVCAR-3 ovarian it was 86.1%; with HS 578T breast, 66%; in the experiment with NCI/ADR-RES ovarian, 61.7%; in the experiment on T-47D breast it was 46.4%; in the experiment on BT-549 breast, 29.8%. The growth in the experiment with SW-620 colon was 82.6%; in the experiment on MCF7 breast, 41.9%; in the experiment with HCT-116 colon it was 58.4%; with HCC-2998 colon it was 83.4%; in the experiment with KM12 colon, 63.5%.

As to `Fc1ccc(NC(c2ccc(F)cc2)C2CCN(CCCCc3ccccc3)CC2)cc1` (centres undefined), the growth in the experiment on SR leukemia was -40.5% (active); in the experiment with RPMI-8226 leukemia it was -17.6% (active); in the experiment on OVCAR-8 ovarian, -21.9% (active); in the experiment with OVCAR-5 ovarian it was 59.1%; in the experiment on OVCAR-4 ovarian, 50.6%; in the experiment with SK-OV-3 ovarian, 64.6%. Moreover, the growth in the experiment with IGROV1 ovarian was 55.9%; with OVCAR-3 ovarian, 34%; with HS 578T breast, 71.7%; with T-47D breast, 22.4%; in the experiment with BT-549 breast, 61.1%; in the experiment on MDA-MB-435 melanoma, 43.8%. Besides, the growth with SW-620 colon is 12.7%; in the experiment with MCF7 breast, 5.18% (active); in the experiment on HCT-116 colon, -55.4% (active); in the experiment on HCC-2998 colon, 16.3%; with KM12 colon, 29.9%.

`O=C(NCc1ccc(Cn2c(=O)sn(-c3ccc(Cl)cc3)c2=O)cc1)OCc1ccc2c(Cl)cc(Cl)c(O)c2n1`: the growth with SR leukemia was 51.9%; with RPMI-8226 leukemia it was 46.8%; in the experiment on OVCAR-8 ovarian, 38.1%; in the experiment with OVCAR-5 ovarian, 74.9%; in the experiment with OVCAR-4 ovarian, 67.3%; with SK-OV-3 ovarian, 76%. Besides, the growth in the experiment on IGROV1 ovarian was 49.2%; in the experiment on OVCAR-3 ovarian, 63.7%; with HS 578T breast it was 69.7%; in the experiment on NCI/ADR-RES ovarian, 6.82% (active); in the experiment on BT-549 breast, 60.6%; in the experiment on MDA-MB-435 melanoma it was 54.7%. In addition, the growth in the experiment with SW-620 colon was 49.3%; with MCF7 breast, 50.3%; in the experiment with HCT-116 colon, 29.3%; with HCC-2998 colon, 67.9%; in the experiment with KM12 colon, 23.5%.

As for `CNC(=O)c1cc(Oc2ccc3nc(NC(=O)Nc4ccc(C(F)(F)F)cc4)sc3c2)ccn1`, the growth in the experiment on SR leukemia was 70.6%; with RPMI-8226 leukemia, 70.4%; in the experiment with OVCAR-8 ovarian, 48.5%; in the experiment with OVCAR-5 ovarian it was 93.9%; in the experiment with OVCAR-4 ovarian, 37.7%; in the experiment on SK-OV-3 ovarian it was 105%. Further, the growth is 70.9% with IGROV1 ovarian; 24% in the experiment on OVCAR-3 ovarian; 30% in the experiment on HS 578T breast; 44.8% in the experiment with T-47D breast; 62.3% with BT-549 breast; 37.9% with SW-620 colon. For the same compound, the growth in the experiment with MCF7 breast was 42%; in the experiment on HCT-116 colon, 7.67% (active); with HCC-2998 colon, 104%.

For `COc1ccc(-c2cc(=O)c3c(O)cc(O)cc3o2)cc1`, the growth was 59.9% and 69.1% in the experiment on SR leukemia; 87.6% and 87.3% in the experiment with RPMI-8226 leukemia; 103% and 90.2% in the experiment with OVCAR-8 ovarian; 112% and 130% in the experiment on OVCAR-5 ovarian; 118% and 102% in the experiment with OVCAR-4 ovarian; 112% and 135% in the experiment with SK-OV-3 ovarian. The growth in the experiment with IGROV1 ovarian is 125% and 113%; in the experiment with OVCAR-3 ovarian, 112% and 81%; with HS 578T breast, 120% and 97%; in the experiment on T-47D breast, 101% and 100%; with BT-549 breast, 109%; with MDA-MB-435 melanoma it was 96.3% and 96.5%. Further, the growth with SW-620 colon was 106% and 105%; in the experiment with MCF7 breast it was 117% and 106%; in the experiment with HCT-116 colon it was 103% and 94.5%; with HCC-2998 colon, 102% and 104%; in the experiment on KM12 colon it was 91% and 93.1%.

`COc1ccc(C/C(C)=C(/c2ccc(OCCN3CCCC3)cc2)c2ccc(OC(=O)NCc3ccccc3)cc2)cc1`: the growth is -22.6% (active) with SR leukemia; 66.7% with RPMI-8226 leukemia; 89.4% with OVCAR-8 ovarian; 81% with OVCAR-5 ovarian; 81.6% with OVCAR-4 ovarian; 104% with SK-OV-3 ovarian. The growth with IGROV1 ovarian was 101%; in the experiment on OVCAR-3 ovarian, 89.8%; in the experiment with HS 578T breast, 81.1%; in the experiment with T-47D breast it was 51%; in the experiment with BT-549 breast it was 82.5%; with MDA-MB-435 melanoma it was 73%. The growth in the experiment with SW-620 colon was 95.3%; in the experiment with MCF7 breast it was 30.7%; in the experiment on HCT-116 colon, 39.6%; with HCC-2998 colon, 87.8%; in the experiment on KM12 colon, 90.7%.

For `CCN(CC)CC(=O)Nc1ccc2ncnc(Nc3ccc(Oc4cccc(F)c4)c(Cl)c3)c2c1`, the growth in the experiment on SR leukemia is 2.54% (active); in the experiment with RPMI-8226 leukemia, 27.6%; with OVCAR-8 ovarian, 76.1%; in the experiment with OVCAR-5 ovarian, 80.8%; in the experiment with OVCAR-4 ovarian, 52.6%; in the experiment with SK-OV-3 ovarian, 22.4%. The growth is 18% in the experiment on IGROV1 ovarian; 52.7% in the experiment on OVCAR-3 ovarian; 79.5% in the experiment on HS 578T breast; 54.5% in the experiment on T-47D breast; 78.5% in the experiment on BT-549 breast; 75% in the experiment on MDA-MB-435 melanoma. Moreover, the growth in the experiment with SW-620 colon was 67.6%; in the experiment on MCF7 breast, 52.9%; with HCT-116 colon, 64.7%; in the experiment with HCC-2998 colon it was 53.1%; with KM12 colon, 51.5%.
